Screening results: PubChem, National Center for Advancing Translational Sciences (NCATS)
HP1b chromo inh – HP1-beta chromodomain-methylated histone interaction inhibition | actives 0.56% (n = 390,000) | AlphaScreen HP1-beta / biotin-H3K9me3 peptide binding | AID 540317 | P83916 | Potency, µM (top dose mostly 114 µM), inactives show at the top dose activity change, negative = inhibition, most hits filed as inhibitors; further: nearly all actives have a fitted effect of over 70% in size
Target sequence (P83916 whole entry, looked up): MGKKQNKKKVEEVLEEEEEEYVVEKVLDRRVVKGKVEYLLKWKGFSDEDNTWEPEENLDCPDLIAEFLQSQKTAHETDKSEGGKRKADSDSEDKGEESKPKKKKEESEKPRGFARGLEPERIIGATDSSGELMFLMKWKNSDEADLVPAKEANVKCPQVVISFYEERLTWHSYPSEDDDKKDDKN
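Compound inhibition of the preformed complex between 50 nM HP1-beta and 50 nM biotinylated H3K9me3 peptide was read by AlphaScreen. Buffer was PBS pH 7.4 with 0.01% Tween-20. Incubations ran 30 min at room temperature, with 10 ug/mL donor/acceptor beads.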
BAZ2B block – blocks human BAZ2B; actives 4.4% (n = 360,000); AID 504333; AlphaScreen BAZ2B-H3K14Ac peptide displacement; Potency, µM (highest dose often 114 µM), without a hit: at the highest dose activity change, negative = inhibition, usual class: inhibitors; further: on the % scale 0 is the no-effect control and ±100 the full control effect; nearly all actives have a fitted effect of over 60% in size
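Inhibition is scored as reduced AlphaScreen emission. The BAZ2B/b-H3(5-23)K14Ac complex (50 nM each) in PBS pH 7.4, 0.01% Tween-20 meets compound (up to 110 uM) for 30 min at RT before bead addition.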
JMJD2A Tudor – JMJD2A Tudor domain (human) inhibition. O75164. AlphaScreen JMJD2A-Tudor / H3K4me3 peptide binding. Potency, µM (top dose mostly 114 µM), for inactives: at the highest dose activity change, negative = inhibition, actives largely listed as inhibitors. actives 4.4% (n = 390,000). AID 504339; further: on the % scale 0 is the no-effect control and ±100 the full control effect; nearly all actives have a fitted effect of over 50% in size
G9a inh – inhibitors of human histone lysine methyltransferase G9a | Q96KQ7 | G9a H3K9 monomethylation, AlphaScreen, 2 h | Potency, µM (titrated, usually from 102 µM), for inactives: at the top dose activity, negative = inhibition, usual class: inhibitors | actives 8.8% (n = 350,000); further: on the % scale 0 is the no-effect control and ±100 the full control effect; nearly all actives have a fitted effect of over 75% in size
Target sequence (Q96KQ7 913-1193 limits assumed): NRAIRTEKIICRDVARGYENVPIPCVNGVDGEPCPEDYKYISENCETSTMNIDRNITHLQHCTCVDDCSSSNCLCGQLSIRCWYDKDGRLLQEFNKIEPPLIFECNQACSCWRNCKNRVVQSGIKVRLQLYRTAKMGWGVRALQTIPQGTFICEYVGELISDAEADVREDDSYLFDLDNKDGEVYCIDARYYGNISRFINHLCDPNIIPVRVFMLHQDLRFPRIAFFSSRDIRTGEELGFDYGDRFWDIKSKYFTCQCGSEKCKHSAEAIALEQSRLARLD
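Quantitative HTS format: methyltransferase activity on a biotin-tagged H3K9 peptide is measured by AlphaScreen, using a rabbit anti-monomethyl-H3K9 antibody with streptavidin donor and anti-IgG acceptor beads. Final levels are 20 nM enzyme, 500 nM peptide, 20 uM SAM; 2 h RT.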
Sfp inh – inhibitors of Bacillus subtilis Sfp phosphopantetheinyl transferase | Q9F4F7 | actives 3.5% (n = 310,000) | Potency, µM, without a hit: largest response in the series, negative = inhibition, hits mostly inhibitors | Biochemical Sfp PPTase activity, qHTS;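 further: the enzyme is Sfp with the accession as filed and its product quenches rhodamine fluorescence; 0% = enzyme reaction without inhibitor and -100% = no enzyme wells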
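Step 1, compound plus 15 nM Sfp-PPTase, 15 min, room temperature. Step 2, add rhodamine-CoA (5 uM) and BHQ-2-YbbR (12.5 uM). Step 3, read 525/598 nm fluorescence at 0 and 30 min.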
An asterisk follows results filed as active; ? = inconclusive; . = not tested or not shown; [ ] = another dose, or the depositor's remark. Sampled rows, rich in hits. Any-hit rate of the full collection: about 12%. The call rests on the fitted dose curve; in most records, active means well fitted curve in the direction sought with a large enough effect; inconclusive means small, poorly fitted or top-dose-only effect, or another doubt; inactive means no such curve, though single readings can be large; an effect the other way counts as inactive or inconclusive. Potency means the concentration at half of the fitted maximal effect.

SMILES | HP1b chromo inh | BAZ2B block | JMJD2A Tudor | G9a inh | Sfp inh
CC(=O)OCON[N+]([O-])=NC1CCCCC1 | ? | . | 20µM* | . | 7%
COCc1c(C(=O)N/N=C\c2ccccn2)nnn1-c1nonc1N | 24% | 40µM* | 79µM* | 0.79µM* | 56µM*
O=C(O)COc1ccccc1/C=N/NC(=O)CSc1nc2ccccc2n1Cc1ccccc1Cl | 1% | 71µM* | ? | ? | -8%
CCCc1cc(C(=O)N2CCCC(Nc3ccc(C)c(C)c3)C2)n(C)n1 (centres undefined) | -17% | -30% | -31% | 45µM* | 5%
Cn1c(=O)[nH]c2nnc(-c3ccc(Cl)c(Cl)c3)nc2c1=O | 3% | 89µM* | ? | ? | ?
CC1(C(=O)CSc2nc3ccccc3s2)CCC(=O)O1 (centres undefined) | 37% | ? | 40µM* | 2%[12.7 µM] | ?
CSc1nccc(N/N=C/c2ccccc2)n1 | -12% | 3% | -15% | 13% | 6%
CCOCCCNC1=C(Cl)C(=O)c2ccccc2C1=O | 18µM* | 40µM* | 13µM* | . | 45µM*
CC(=O)Nc1ccc(OC(=O)c2c(-c3ccccc3Cl)noc2C)cc1 | 26% | -4% | 1% | 15%[59 µM] | 27%
Cc1ccc(S(=O)(=O)N2CCN(C(=S)NCC3CCCO3)CC2)cc1 (centres undefined) | 30% | -7% | -14% | -2% | .
COc1ccc(NC(=S)NNc2ccc([N+](=O)[O-])cc2S(=O)(=O)Nc2ccc(C)cc2C)cc1 | ? | 25µM* | 32µM* | 10µM* | 40µM*
CCOc1ccccc1NC(=O)COC(=O)c1c[nH]c2ccccc12 | 6% | 6% | -6% | 50µM* | .
Cc1nc2c(C(=O)NCCc3ccc(Cl)cc3)cnn2c(C)c1Cc1c(F)cccc1Cl | 25% | 2% | -17% | 1%[59 µM] | .
CN(C(=O)C=Cc1ccco1)c1ccccc1 | 15% | . | -16% | . | .
CC1(C(=O)O)NCCc2cc(O)c(O)cc21 (centres undefined) | . | . | . | 18µM* | 56µM*
Cc1cc(NS(=O)(=O)c2ccc(NC(=O)CN3C(=O)NC(C)(c4ccccc4)C3=O)cc2)nc(C)n1 (centres undefined) | 27% | 9% | 6% | 14µM* | .
O=C(CN1CCC(C(=O)c2ccc3c(c2)OCCO3)CC1)NCc1ccc(F)cc1 | -10% | -25% | -10% | 1% | 10%
Cc1[nH][nH]c(=O)c1C(c1cc([N+](=O)[O-])ccc1O)c1c(C)[nH][nH]c1=O | 11% | -4% | -12% | 22% | -17%
CC[n+]1c(C)sc2c3ccsc3ccc21 | ? | . | 56µM* | 1.6µM* | 1.4µM*
COc1ccc2nc(NC(=O)C3CCCN(S(=O)(=O)c4c(C)noc4C)C3)sc2c1 (centres undefined) | 33% | 7% | -15% | -23%[59 µM] | 16%
O=C(Cc1ccc(S(=O)(=O)N2CCOCC2)s1)NC1CCCCC1 | -26% | 50µM* | ? | 13µM* | .
Cc1ccc(NC(=O)COC(=O)c2ccc3c(c2)OCO3)c(C)c1 | 33% | -17% | 0% | 8% | 9%
O=C(c1ccc2c(=O)n(Cc3ccccc3)c(=S)[nH]c2c1)N1CCOCC1 | 35% | -2% | -4% | ? | -6%
CCc1ccc(-c2n[nH]c(=O)c3ccccc23)cc1 | 23% | 0% | -26% | 37% | -4%
CSc1nc(=S)c2[nH]c(=S)[nH]c2[nH]1 | 20µM* | 79µM* | 25µM* | 0.63µM* | 2.5µM*
SMILES | HP1b chromo inh | BAZ2B block | JMJD2A Tudor | G9a inh | Sfp inh
CCc1ccc(NC(=S)NNC(=O)c2ccccc2OC(F)F)cc1 | . | 6% | . | 13µM* | 10%
Cc1ccc(-c2cc(C(=O)O)n[nH]2)s1 | 17% | -11% | -4%[11.4 µM] | -3% | 3%
OC1c2ccccc2-c2nc3ccccc3cc21 (centres undefined) | . | . | . | . | 4%
COc1ccc(S(=O)(=O)N(CC(=O)NCc2ccco2)c2ccccc2OC)cc1 | -25% | ? | -31% | ? | 17%
O=[N+]([O-])c1ccc(C(c2sc3nc(-c4ccco4)nn3c2O)N2CCN(c3cccc(Cl)c3)CC2)cc1 (centres undefined) | -16% | ? | ? | 13µM* | .
CC1=C(C)/C(=N\OS(=O)(=O)c2ccc(C)cc2)C=CC1=O | ? | 25µM* | 56µM* | 20µM* | 32µM*
O=C(NNC(=S)Nc1ccc(Cl)c(Cl)c1)c1ccccn1 | -2% | 4.5µM* | 25µM* | . | 7%
Cc1ccc(-n2[nH]c(=O)c(-c3ccccn3)c2C)cc1 | 6% | 45µM* | -31% | -1% | 1%
N/C(=N\OC(=O)c1ccccc1)C(C(=O)NOC(=O)c1ccccc1)C1CCCCC1 (centres undefined) | 28%[57 µM] | . | -3% | . | .
COc1ccc(CCNC(=O)c2nnn(CC(=O)Nc3ccccc3C)c2N)cc1OC | 33% | -23% | -28% | -7% | -9%
O=C(CN1C(=O)NC2(CCCC2)C1=O)OCc1ccccc1 | 25% | 7% | -9% | 18%[12.7 µM] | .
COc1ccc2c(c1)c1c(c(=O)n(Cc3ccccc3)c(=O)n1CC(=O)NCc1ccccc1)n2C | 30% | 0% | -8% | 15%[59 µM] | .
c1ccc(CCSc2ncnc3nc[nH]c23)cc1 | 25% | -1% | -15% | -2% | 12%
Cc1cc(C)cc(NC(=O)Cn2cc(C=O)c3ccccc32)c1 | 43% | 6% | 0% | . | -3%
Brc1ccc(Sc2cnc3ccccc3n2)cc1 | 220% | 156% | 142% | 116%[59 µM] | 4%
O=C(COc1ccc(Br)cc1)N1CCN(c2ccc([N+](=O)[O-])c(N3CCCCC3)c2)CC1 | -9% | -13% | ? | 35µM* | 11%
COc1ccc(C(=O)c2ccc(CC#N)s2)cc1 | -11% | ? | 79µM* | ? | 0%
Cc1ccc(-c2csc(N/N=C/c3ccco3)n2)c(C)c1 | ? | -10% | -21% | -12%[59 µM] | 14%
O=C(O)c1ccccc1NN=C1CCCCC1 | 7% | -9% | ? | 8.9µM* | -12%
COC(=O)c1ccccc1NC1=C/C(=N\S(=O)(=O)c2ccc(C(=O)O)cc2)c2ccccc2C1=O | 16µM* | 8.9µM* | 20µM* | 8.9µM* | 56µM*
O=C(C1CC(=O)N(c2ccccc2)C1)N1CCN(c2ccccc2F)CC1 (centres undefined) | 17% | 1% | -3% | 4% | 10%
Cc1cc(C)c(C(=O)/C=C/c2ccc(C(C)C)cc2)c(=O)[nH]1 | 24% | 6% | -10% | -6% | 14%
CC(C)c1ccc(NC(=O)C2CCN(C(=O)[C@@H]3Cc4ccccc4CN3)CC2)cc1 | 16% | -22% | -21% | . | 0%
CC(=O)N(Cc1cccs1)Cc1cc2ccc(C)c(C)c2nc1Cl | 61% | 6% | -4% | 49% | ?
